# According to PubChem BioAssay (Tox21):
# Where “and” joins values, the source holds several entries; their conditions need not be identical. Equal values may be shown once. Inconclusive results are not listed. Entries that show only a call come without a potency. Calls of active or inactive are those of the source. The call rests on the fitted dose curve; in most records, active means well fitted cell-killing curve with a large enough effect in the repeat runs; inconclusive means weak or mixed curves, or effect the other way; inactive means flat fitted curve, though single readings scatter.
# Experiment: qHTS assay to identify small molecule agonists of the constitutive androstane receptor (CAR) signaling pathway - cell viability counter screen (AID 1224836); further: nearly all actives have a fitted effect of over 45% in size
# Conditions: HepG2-CYP2B6-hCAR viability, CellTiter-Fluor, 23 h, PK11195 added to every well; series mostly up to 92.4 µM
# From the text: U.S. Tox21 Program National Center for Advancing Translational Sciences [NCATS] NIH Chemical Genomics Center [NCGC] U.S. Environmental Protection Agency [EPA] National Institutes of Environmental Health Sciences [NIEHS] National Toxicology Program [NTP] U.S. Food and Drug Administration [FDA] Tox21 Assay Overview: The constitutive androstane receptor (CAR) is a nuclear receptor which regulates multiple drug metabolizing enzymes (DMEs) and transporters. Activating CAR will generally increase the transcription and subsequent translation of CYP2B6 and CYP3A4. These two DMEs represent about 50% of the drug metabolizing potential in the body. […] Recently, there have also been studies performed indicating CARs role in energy metabolism and cancer therapy. Therefore, inducing CARs activity could have a potential effect on diabetes and cancer. Identifying environmental toxins and compounds which modulate CAR, through the use of the Tox21 10K compound collection, will be an important step in determining the toxicity and potential therapeutic effects these factors will have on the human body. To differentiate true CAR agonists from cytotoxic substances, the assay is multiplexed with a cell viability assay.
# Tox21 Assay Protocol Summary: A double-stable (hCAR and CYP2B6-2.2kb) transfected cell line, derived from human hepatoma (HepG2) cells, was utilized for the duration of the quantitative high-throughput screens. The HepG2-CYP2B6-hCAR cells were dispensed at 2500 cells/4 uL/well in 1536-well white solid bottom plates using a Multidrop Combi. After the assay plates were incubated at 37 C/5% CO2 for 4 hrs, 23 nL of compounds at 15 concentrations (from 5-48 columns) or positive control (from 1 to 4 columns) were transferred to the assay plates using a Pintool station. One uL of PK11195 (final concentration = 0.75 uM) was added, using a Flying Reagent Dispenser, inside each well. After a 23 hr incubation period at 37 C/5% CO2, 1 uL of CellTiter-Fluor reagent was added into each well of the assay plates using a Flying Reagent Dispenser. The fluorescence intensity in the plates was then measured using a ViewLux plate reader.
# Potency means the concentration at half of the fitted maximal effect.
row,Structure (SMILES),Potency
1,CCOP(=S)(OCC)SCCS(=O)(=O)CC,inactive
2,CCOC(=O)OC1=C(c2cc(C)ccc2C)C(=O)NC12CCC(OC)CC2 (stereo not given),inactive
3,CCCCCCCCCC[N+](C)(C)CCCCCCCCCC,43.3 µM (active)
4,CCC(C)c1cc([N+](=O)[O-])cc([N+](=O)[O-])c1OC(=O)C=C(C)C (stereo not given),61.1 µM (active)
5,Cc1cc(C)c(C2=C(OC(=O)CC(C)(C)C)C3(CCCC3)OC2=O)c(C)c1,inactive
6,Cc1cccc(OP(=O)(Oc2cccc(C)c2)Oc2cccc(C)c2)c1,inactive
7,CCCN(CCC)CCc1c[nH]c2ccccc12,inactive
8,CCCCCCCCc1ccc(O)cc1,69 µM (active)
9,O=CC(Br)(Br)Br,30.5 µM (active)
10,CC(C)(C)C(O)/C(=C\c1ccc(Cl)cc1Cl)n1cncn1 (stereo not given),74 µM (active)
11,Oc1ccccc1Br,inactive
12,N#Cc1ccc(O)cc1,inactive
13,CCCCCCCCCCCCCCCC[n+]1ccccc1,25.5 µM (active) and 15.4 µM (active) and 13.5 µM (active)
14,C1CCC2CCCCC2C1 (stereo not given),inactive
15,COc1cc(C=O)cc2c1[C@H](COC(N)=O)[C@]1(OC(C)=O)ON2C[C@H]2[C@@H]1N2C(C)=O,0.611 µM (active)
16,ClC1=C(Cl)[C@]2(Cl)[C@@H]3[C@@H](Cl)[C@@H](Cl)C[C@@H]3[C@@]1(Cl)C2(Cl)Cl,inactive
17,Fc1ccc(Oc2ccnc3cc(Cl)cc(Cl)c23)cc1,inactive
18,C=CC(=O)N(C)C,inactive
19,[Cd+2].[Cl-].[Cl-],5.49 µM (active) and 9.69 µM (active)
20,O=[N+]([O-])O.O=[N+]([O-])O.[Cd],7.7 µM (active)

row,Structure (SMILES),Potency
1,Cc1ccc(OP(=O)(Oc2ccccc2)Oc2ccccc2)cc1,inactive
2,[Cl][Sb]([Cl])[Cl],inactive
3,CCN(CC)c1c([N+](=O)[O-])cc(C(F)(F)F)c(N)c1[N+](=O)[O-],inactive
4,O=C(NC(=O)c1c(F)cccc1F)Nc1cc(Cl)c(OC(F)(F)C(F)F)c(Cl)c1,inactive
5,CC(C)(C)C(O)C(Oc1ccc(-c2ccccc2)cc1)n1cncn1 (stereo not given),inactive
6,C[As+](C)(C)CC(=O)[O-],inactive
7,Cc1ccc(CCl)cc1,inactive
8,Oc1cccc(-c2ccccc2)c1,inactive
9,ClC1=C(Cl)[C@]2(Cl)[C@@H]3[C@@H](Cl)[C@H](Cl)C[C@@H]3[C@@]1(Cl)C2(Cl)Cl,inactive
10,COC[C@H](C)N(C(=O)CCl)c1c(C)csc1C,inactive
11,CC(C)[C@H](C(=O)OC(C#N)c1cccc(Oc2ccccc2)c1)c1ccc(OC(F)F)cc1 (stereo not given in full),inactive
12,CC(C)CC(C)N (stereo not given),inactive
13,CCC(C)(C)C(=O)OC1=C(c2ccc(Cl)cc2Cl)C(=O)OC12CCCCC2,inactive
14,C[C@H]1CC[C@@H]2[C@@H](C)[C@H]3[C@H](C[C@H]4[C@@H]5CC=C6CC(O[C@@H]7O[C@H](CO)[C@H](O)[C@H](O[C@@H]8O[C@H](CO)[C@@H](O)[C@H](O)[C@H]8O)[C@H]7O[C@H]7O[C@@H](C)[C@H](O)[C@@H](O)[C@H]7O)CC[C@]6(C)[C@H]5CC[C@]34C)N2C1 (stereo not given in full),22.4 µM (active)
15,Oc1ccc(I)cc1,inactive
16,O=C(CCl)Nc1ccccc1,48.6 µM (active)
17,CCC[CH2][Sn]([CH2]CCC)([CH2]CCC)[O]C(=O)c1ccccc1,0.77 µM (active)
18,CC(C)CCCCCCCOP(=O)(Oc1ccccc1)Oc1ccccc1,inactive
19,Clc1ccc(C(c2ccccc2Cl)C(Cl)(Cl)Cl)cc1 (stereo not given),inactive
20,CC(C)(c1ccc(O)c(-c2ccccc2)c1)c1ccc(O)c(-c2ccccc2)c1,54.5 µM (active)
